26 compounds from PubChem BioAssay AID1794808 (University of Kansas High Throughput Screening Laboratory, 2022) can be followed below.

“And” between values parts separate entries of the source, which are not always exact repeats. Identical values can stand only once. Screen size: about 210,000 compounds; about 520 (0.25%) were called active. No stated cut-off is given here; in the data, active means inhibition above about 50%; inactive means the rest. The full list was thinned out, with actives kept by preference. The source holds several records for some structures; these can differ, active in one and inactive in another.

This experiment deals with Plasmodium falciparum apicoplast DNA polymerase (apPOL). Briefly: Pf-apPOL inhibitors, biochemical, fluorescence (AID 1794808). Particulars: Recombinant Pf-apPOL, molecular beacon fluorescence, 1.5 h; at 10 µM; stronger effect = higher value.
A word on the inhibition: it is the drop in the measured response relative to a control, in per cent. Regarding `CC(=O)N1CCc2cc(N3CC(C(=O)Nc4cccc(F)c4)CC3=O)ccc21` (stereo unspecified), the inhibition is -3.7% (inactive).

Take `COc1cc(C(=O)N2CCC(c3noc(-c4cccc(F)c4)n3)CC2)cc(OC)c1OC`: the inhibition is 0.1% (inactive).

Regarding `Cc1ccc(-c2ccc(C)cc2N)c(N)c1`, the inhibition is 5.9% (inactive).

Consider `O=C(Cn1nnc2ccccc21)NCCSCc1ccco1`, for which the inhibition was 9.1% (inactive).

For the compound `c1ccc2[nH]c(CSc3nc4ccccc4[nH]3)nc2c1`, the inhibition is 86% (active) and -1.3% (inactive).

For `O=C(c1ccc([N+](=O)[O-])cc1)N1CCN(c2cccc(Cl)c2)CC1`, the inhibition is -2.7% (inactive).

Turning to `CN1CCC(N2CCN(C(=O)C3CCc4sc(C(=O)N5CCCC5)cc4C3)CC2)CC1` (stereo unspecified), the inhibition was -2.3% (inactive).

For `O=C1C(Nc2ccccc2)=CC(c2ccc([N+](=O)[O-])cc2)N1c1ccccc1` (stereo unspecified), the inhibition is 8.9% (inactive).

Regarding `COC(=O)c1cc(Nc2cc(F)ccc2F)c2ccccc2n1`, the inhibition is -1.7% (inactive).

With `COc1cccc2sc(=NC(=O)c3cccc(F)c3)n(C)c12`, the inhibition is 2.7% (inactive).

Take `COc1ccccc1N1CCN(CC(=O)Nc2ncc(C)s2)C1=O`: the inhibition is -2.4% (inactive).

In the case of `CN1CCN(C(=O)C2CCC(=O)N2Cc2ccccc2Cl)CC1` (stereo unspecified), the inhibition was -11.4% (inactive).

Regarding `CCCNc1cc(N2CCC(CCC(=O)NC(C)C)CC2)ncn1`, the inhibition is -1.9% (inactive).

Regarding `O=C(NCCc1ccccc1)C1CCN(S(=O)(=O)c2ccc(Br)s2)CC1`, the inhibition is -9% (inactive).

For `O=C(Nc1nnc(CSCc2ccccc2)s1)c1ccc(F)cc1`, the inhibition is -1.1% (inactive).

With `CCn1c(-c2cc(NC(=O)c3ccncc3)n[nH]2)cc2ccccc21`, the inhibition is -0.8% (inactive).

On to `COc1ccc(CNC(=O)c2cncc(OC)c2)cc1`, for which the inhibition was 0.2% (inactive).

Regarding `CC(C=CC=C(C)C(=O)OC1OC(COC2OC(CO)C(O)C(O)C2O)C(O)C(O)C1O)=CC=CC=C(C)C=CC=C(C)C(=O)OC1OC(COC2OC(CO)C(O)C(O)C2O)C(O)C(O)C1O` (stereo unspecified), the inhibition was -1.1% (inactive).

Take `O=C(CSc1nnc(NC(=O)c2ccc(Cl)c(Cl)c2)s1)NCc1ccco1`: the inhibition was 0.7% (inactive).

`Cc1ccc(C(=O)N2CCC(CCOc3ccc(F)cc3)CC2)s1`: the inhibition was 4.5% (inactive).

Turning to `Cc1nc(C(C)C)nc2c1CCC(=O)N2CCCN1CCOCC1`, the inhibition was 4% (inactive).

As for `COc1cc(OC)c(OC)cc1CN1CCCC1c1cc(C)on1` (stereo unspecified), the inhibition is 3.3% (inactive).

Consider `COc1ccccc1OCCNC(=O)CSc1ccc(C(F)(F)F)cc1[N+](=O)[O-]`, for which the inhibition is -0.4% (inactive).

As for `Cc1ccc(-n2cc(C(=O)Nc3ccc4c(c3)OCCO4)c3ccccc3c2=O)cc1C`, the inhibition was -2.6% (inactive).

In the case of `CCCCOc1ccccc1/C=c1\sc2ncnn2c1=O`, the inhibition is 10.1% (inactive).

For the compound `COc1ccc(C(C)=C2SC(=S)N(CCC(=O)O)C2=O)cc1`, the inhibition was 3.2% (inactive).
